Records with an inconclusive call do not appear. Active and inactive are the calls of the source. The call rests on the fitted dose curve; tested in HEK293 reporter line.
On the % scale 0 is the no-effect control and ±100 the full control effect; potency means the concentration at half of the fitted maximal effect.

A short description of the first test: qHTS for Inhibitors of the Functional Ribonucleoprotein Complex (vRNP) of Lassa (LASV) Arenavirus: LASV Primary Screen - GLuc reporter signal (AID 1347082). Further: nearly all actives have a fitted effect of over 60% in size. The note with it: LASV minigenome vRNP, Gaussia luciferase reporter; series mostly up to 57.5 µM; activity change, negative = inhibition: at the top concentration.
`COc1ccc(-c2ccc3c(N4CCOC[C@H]4C)nc(N4CCOC[C@H]4C)nc3n2)cc1CO`: the Potency was 0.0097 µM (active).
Take `CS(=O)(=O)c1cccc(CNc2nc(Nc3ccc4c(c3)CCC(=O)N4)ncc2C(F)(F)F)c1`: the “activity change, negative = inhibition” value is -28.5% (inactive).
Regarding `CC(C)CCCC(C)CCCC(C)CCCCC(C)CCCC(C)CCCC(C)C` (stereo not drawn), the “activity change, negative = inhibition” value was 5.59% (inactive).
Same read-out and setting: in the case of `CCOC(=O)c1cccnc1` it was 8.43% (inactive); in that of `Cn1c2cc(S(C)=O)sc2c2cnn(Cc3cccc(N)c3)c(=O)c21` (stereo not drawn), 7.6% (inactive); in that of `N[C@H]1C(O)O[C@H](CO)[C@@H](O)[C@@H]1O` (stereo partly drawn), 4.59% (inactive).
For `Nc1nc2c(ncn2CCC(CO)CO)c(=O)[nH]1`, the “activity change, negative = inhibition” value is -19.3% (inactive).
In the case of `CCC[C@H](NC(=O)C(C#N)=Cc1cccc(Br)n1)c1ccccc1`, the “activity change, negative = inhibition” value was -24.8% (inactive).
As for `O=C1[C@H](Cc2ccc(O)cc2)N2C(=O)CCN(C(=O)NCc3ccccc3)[C@H]2CN1Cc1cccc2ccccc12`, the Potency is 19.3 µM (active).
Take `CC1=C(/C=C/C(C)=C/C=C/C(C)=C/C(=O)O)C(C)(C)CCC1`: the Potency result is “inactive”.
For `CC(=O)Nc1ccc(O)cc1`, the Potency entry is “inactive”.
Take `Cc1cccc(-c2nn(C(=S)Nc3ccccc3)cc2-c2ccnc3ccccc23)n1`: the “activity change, negative = inhibition” value was 7.54% (inactive).
The same measure, in the same setting: in the case of `O=C(O)c1ccccc1O` it was -1.28% (inactive).
In the case of `COc1ccc(CC2SC(=O)NC2=O)cc1C(=O)NCc1ccc(C(F)(F)F)cc1` (stereo not drawn), the “activity change, negative = inhibition” value is -17.1% (inactive).
`Cc1cc(SCc2sc(-c3ccc(C(F)(F)F)cc3)nc2C)ccc1OCC(=O)O`: the “activity change, negative = inhibition” value is -0.875% (inactive).
On the same count and under the same terms, under `Nc1ccc(S(=O)(=O)Nc2ccccc2)cc1` stands 2.38% (inactive).
Same read-out and setting: in the case of `O=C(Nc1cccc(C2=NCCN2)c1)Nc1cccc(C2=NCCN2)c1` it was -9.52% [at 24.7 µM] (inactive).
In the case of `CCc1c(C)[nH]c2c1C(=O)C(CN1CCOCC1)CC2` (stereo not drawn), the Potency entry was “inactive”.
On to `COc1cc2ncnc(-n3nc(-c4ccccn4)nc3N)c2cc1OC`, for which the Potency is 13.7 µM (active).
On to `CCN(CC)CCc1nc(-c2ccccc2)no1`, for which the “activity change, negative = inhibition” value is -5.48% (inactive).
For `O=C1C=CC[C@@H]2[C@H]3CCCN4CCC[C@@H](CN12)[C@@H]34`, the Potency result is “inactive”.
`C=CCNC(N)=S`: the “activity change, negative = inhibition” value was -7.08% (inactive).
On to `C[C@@H]1CN(c2c(F)c(N)c3c(=O)c(C(=O)O)cn(C4CC4)c3c2F)C[C@H](C)N1`, for which the Potency result was “inactive”.
`NC(=O)c1ccc(-c2nc(-c3ccc4c(c3)OCO4)c(-c3ccccn3)[nH]2)cc1`: the “activity change, negative = inhibition” value was -2.89% (inactive).
For the molecule `NC(=O)c1ccc(I)c([N+](=O)[O-])c1`, the “activity change, negative = inhibition” value was 17.9% (inactive).
On the same count and under the same terms, in the case of `O=C(C=Cc1ccc(/C=C/C(=O)Nc2ccc(C3=NCCN3)cc2)cc1)Nc1ccc(C2=NCCN2)cc1` it was 2.1% (inactive); in that of `O=C(O)c1ccc2c(c1)nc(Nc1cccc(Cl)c1)c1ccncc12`, 19.8% (inactive).
In the case of `CC(C)(C)NCC(O)c1ccc(O)c(CO)c1` (stereo not drawn), the Potency entry is “inactive”.
Turning to `NCCO`, the “activity change, negative = inhibition” value was -17.8% [at 115 µM] (inactive).
Same read-out and setting: in the case of `Cc1c(C)c2c(c(C)c1OC(=O)c1cccnc1)CC[C@@](C)(CCC[C@H](C)CCC[C@H](C)CCCC(C)C)O2` it was -10.6% (inactive); in that of `CC(C)(C)C(=O)Oc1ccc2c(c1)nc(NC(=O)c1cccc([N+](=O)[O-])c1)n2CCCO`, -0.847% (inactive).
The same measure, in the same setting: under `Cc1cc(-c2ccccc2)nnc1NCCN1CCOCC1` stands 10% (inactive).
Turning to `O=C(NC1CCNCC1)c1[nH]ncc1NC(=O)c1c(Cl)cccc1Cl`, the Potency was 3.43 µM (active).
In the case of `OC[C@H](Cc1ccccc1)Nc1nc(Oc2ccc3c(c2)CCC3)nc2c1ncn2Cc1ccc(-c2ccccc2)cc1`, the “activity change, negative = inhibition” value is -1.7% (inactive).
Still for that read-out and setting: in the case of `CN(C)c1ccc(N=NS(=O)(=O)O)cc1` it was -23.1% [at 115 µM] (inactive); in that of `C[C@H](CN1CCCC1)C(=O)c1ccc(C(F)(F)F)cc1`, -3.14% (inactive); in that of `CCOC(=O)[C@@H](N)CCC(=O)N[C@@H](CSCc1ccccc1)C(=O)N[C@@H](C(=O)OCC)c1ccccc1`, -18.1% (inactive).
Take `Cc1c(CN2CCN(C(=O)C(C)C)CC2)sc2c(N3CCOCC3)nc(-c3cnc(N)nc3)nc12`: the Potency is 0.273 µM (active).
Regarding `O=C(O)c1ccc2cc(-c3ccc(O)c(C45CC6CC(CC(C6)C4)C5)c3)ccc2c1`, the “activity change, negative = inhibition” value is 4.09% (inactive).

A further test can be described thus: qHTS for Inhibitors of the Functional Ribonucleoprotein Complex (vRNP) of Lassa (LASV) Arenavirus: Viability assay - alamar blue signal for LASV Primary Screen (AID 1347083). Further: nearly all actives have a fitted effect of over 80% in size. The note with it: cell viability, alamar blue fluorescence (LASV minigenome counter-screen); series mostly up to 57.5 µM; activity change, negative = reduced viability: at the top concentration. Background: Quantitative high-throughput screening tests each substance at several concentrations.
Take `COc1ccc(-c2ccc3c(N4CCOC[C@H]4C)nc(N4CCOC[C@H]4C)nc3n2)cc1CO`: the Potency is 0.0153 µM (active).
For `CS(=O)(=O)c1cccc(CNc2nc(Nc3ccc4c(c3)CCC(=O)N4)ncc2C(F)(F)F)c1`, the Potency is 38.5 µM (active).
In the case of `CC(C)CCCC(C)CCCC(C)CCCCC(C)CCCC(C)CCCC(C)C` (stereo not drawn), the “activity change, negative = reduced viability” value is 1.65% (inactive).
On to `CCOC(=O)c1cccnc1`, for which the “activity change, negative = reduced viability” value is -0.127% (inactive).
On the same count and under the same terms, under `Cn1c2cc(S(C)=O)sc2c2cnn(Cc3cccc(N)c3)c(=O)c21` (stereo not drawn) stands -9.27% (inactive); under `N[C@H]1C(O)O[C@H](CO)[C@@H](O)[C@@H]1O` (stereo partly drawn), 7.91% (inactive); under `Nc1nc2c(ncn2CCC(CO)CO)c(=O)[nH]1`, 14.7% (inactive).
Regarding `CCC[C@H](NC(=O)C(C#N)=Cc1cccc(Br)n1)c1ccccc1`, the Potency is 34.3 µM (active).
Still for that read-out and setting: under `O=C1[C@H](Cc2ccc(O)cc2)N2C(=O)CCN(C(=O)NCc3ccccc3)[C@H]2CN1Cc1cccc2ccccc12` stands 19.3 µM (active); under `CC1=C(/C=C/C(C)=C/C=C/C(C)=C/C(=O)O)C(C)(C)CCC1`, “inactive”.
The same measure, in the same setting: in the case of `CC(=O)Nc1ccc(O)cc1` it was “inactive”.
For the molecule `Cc1cccc(-c2nn(C(=S)Nc3ccccc3)cc2-c2ccnc3ccccc23)n1`, the “activity change, negative = reduced viability” value was -30.9% (inactive).
Still for that read-out and setting: in the case of `O=C(O)c1ccccc1O` it was 4.22% (inactive).
As for `COc1ccc(CC2SC(=O)NC2=O)cc1C(=O)NCc1ccc(C(F)(F)F)cc1` (stereo not drawn), the “activity change, negative = reduced viability” value is -11.6% (inactive).
`Cc1cc(SCc2sc(-c3ccc(C(F)(F)F)cc3)nc2C)ccc1OCC(=O)O`: the “activity change, negative = reduced viability” value is -1.89% (inactive).
Turning to `Nc1ccc(S(=O)(=O)Nc2ccccc2)cc1`, the “activity change, negative = reduced viability” value is -1.33% (inactive).
Turning to `O=C(Nc1cccc(C2=NCCN2)c1)Nc1cccc(C2=NCCN2)c1`, the “activity change, negative = reduced viability” value is -12.9% [at 24.7 µM] (inactive).
Turning to `CCc1c(C)[nH]c2c1C(=O)C(CN1CCOCC1)CC2` (stereo not drawn), the Potency entry was “inactive”.
Consider `COc1cc2ncnc(-n3nc(-c4ccccn4)nc3N)c2cc1OC`, for which the Potency is 19.3 µM (active).
Turning to `CCN(CC)CCc1nc(-c2ccccc2)no1`, the “activity change, negative = reduced viability” value was -4.57% (inactive).
On to `O=C1C=CC[C@@H]2[C@H]3CCCN4CCC[C@@H](CN12)[C@@H]34`, for which the Potency entry is “inactive”.
With `C=CCNC(N)=S`, the “activity change, negative = reduced viability” value is -1.62% (inactive).
For `C[C@@H]1CN(c2c(F)c(N)c3c(=O)c(C(=O)O)cn(C4CC4)c3c2F)C[C@H](C)N1`, the Potency entry was “inactive”.
As for `NC(=O)c1ccc(-c2nc(-c3ccc4c(c3)OCO4)c(-c3ccccn3)[nH]2)cc1`, the “activity change, negative = reduced viability” value is -24.2% (inactive).
Regarding `NC(=O)c1ccc(I)c([N+](=O)[O-])c1`, the “activity change, negative = reduced viability” value is -14.7% (inactive).
The same measure, in the same setting: under `O=C(C=Cc1ccc(/C=C/C(=O)Nc2ccc(C3=NCCN3)cc2)cc1)Nc1ccc(C2=NCCN2)cc1` stands 11.4% (inactive); under `O=C(O)c1ccc2c(c1)nc(Nc1cccc(Cl)c1)c1ccncc12`, 7.93% (inactive).
`CC(C)(C)NCC(O)c1ccc(O)c(CO)c1` (stereo not drawn): the Potency result was “inactive”.
`NCCO`: the “activity change, negative = reduced viability” value is 10.6% [at 115 µM] (inactive).
As for `Cc1c(C)c2c(c(C)c1OC(=O)c1cccnc1)CC[C@@](C)(CCC[C@H](C)CCC[C@H](C)CCCC(C)C)O2`, the “activity change, negative = reduced viability” value is 5.27% (inactive).
Still for that read-out and setting: in the case of `CC(C)(C)C(=O)Oc1ccc2c(c1)nc(NC(=O)c1cccc([N+](=O)[O-])c1)n2CCCO` it was 0.139% (inactive); in that of `Cc1cc(-c2ccccc2)nnc1NCCN1CCOCC1`, 20.7% (inactive).
As for `O=C(NC1CCNCC1)c1[nH]ncc1NC(=O)c1c(Cl)cccc1Cl`, the Potency was 0.769 µM (active).
Turning to `OC[C@H](Cc1ccccc1)Nc1nc(Oc2ccc3c(c2)CCC3)nc2c1ncn2Cc1ccc(-c2ccccc2)cc1`, the “activity change, negative = reduced viability” value is -0.249% (inactive).
On the same count and under the same terms, under `CN(C)c1ccc(N=NS(=O)(=O)O)cc1` stands 7.13% [at 115 µM] (inactive); under `C[C@H](CN1CCCC1)C(=O)c1ccc(C(F)(F)F)cc1`, 5.28% (inactive).
On the same count and under the same terms, in the case of `CCOC(=O)[C@@H](N)CCC(=O)N[C@@H](CSCc1ccccc1)C(=O)N[C@@H](C(=O)OCC)c1ccccc1` it was -14.7% (inactive).
With `Cc1c(CN2CCN(C(=O)C(C)C)CC2)sc2c(N3CCOCC3)nc(-c3cnc(N)nc3)nc12`, the Potency was 0.137 µM (active).
As for `O=C(O)c1ccc2cc(-c3ccc(O)c(C45CC6CC(CC(C6)C4)C5)c3)ccc2c1`, the “activity change, negative = reduced viability” value was 1.07% (inactive).

The values are drawn from PubChem BioAssay (NCATS).
